According to PubChem BioAssay (NCATS):
Results filed as inconclusive are left out. The source made the active and inactive calls. Calls come from the whole dose curve; as a rule, active = well fitted inhibition curve with a large enough effect; inconclusive = small, poorly fitted or top-dose-only effect; inactive = flat fitted curve, though single readings scatter.

Experiments:
Test in all cases: qHTS profiling for inhibitors of Plasmodium falciparum proliferation (AID 504749); note: nearly all actives have a fitted effect of over 60% in size
Conditions in all cases: P. falciparum in erythrocytes, SYBR Green DNA, 72 h; series mostly up to 28.7 µM
CP305 = system: CP305
Outline: (§1)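 Quantitative HTS: compounds pinned into medium, infected erythrocytes added (0.3% parasitemia, 2.5% hematocrit), 72 h culture at 37 C under 5% CO2. Saponin/Triton lysis with SYBR Green I, overnight RT, then fluorescence read.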

CP315 = system: CP315
Outline: as §1

CP325 = system: CP325
Outline: as §1

CP329 = system: CP329
Outline: as §1

CP335 = system: CP335
Outline: as §1

DFO2036 = system: DFO2036
Outline: as §1

DIV14 = system: DIV14
Outline: as §1

DIV17 = system: DIV17
Outline: as §1

DIV30 = system: DIV30
Outline: as §1

Dd2 = system: Dd2
Outline: as §1

Measured: Potency
Potency is the fitted concentration of half-maximal effect.

C[Si](C)(C)O[Si](C)(C)C
inactive: all assays above

O=C(O)CC/C=C\CC[C@@H]1[C@@H](N2CCCCC2)[C@@H](O)C[C@@H]1OCc1ccc(-c2ccccc2)cc1
not listed: DIV17
inactive: all other assays above

O=S(=O)(O)CCCS(=O)(=O)O
inactive: all assays above

CC(CCc1ccc(O)cc1)NCC(O)c1ccc(O)cc1 (stereo unspecified)
not listed: DIV14
inactive: all other assays above

O=C(O)CCC(=O)c1ccc(-c2ccccc2)cc1
inactive: all assays above

COC(=O)CCC[N+](C)(C)C
not listed: DIV14
inactive: all other assays above

CCSc1ccc2c(c1)N(CCCN1CCN(C)CC1)c1ccccc1S2
not listed: DIV14 | DIV17
inactive: all other assays above

CC(/C=C/C=C(\C)C(=O)O[C@@H]1O[C@H](CO[C@@H]2O[C@H](CO)[C@@H](O)[C@H](O)[C@H]2O)[C@@H](O)[C@H](O)[C@H]1O)=C\C=C\C=C(C)\C=C\C=C(/C)C(=O)O[C@@H]1O[C@H](CO[C@@H]2O[C@H](CO)[C@@H](O)[C@H](O)[C@H]2O)[C@@H](O)[C@H](O)[C@H]1O
not listed: DIV14
inactive: all other assays above

NC(N)=O
not listed: DIV14
inactive: all other assays above

OCl
inactive: all assays above

O=C(CCCN1CCN2CCCC2C1)c1ccc(F)cc1 (stereo unspecified)
active: Dd2 12.6 µM
not listed: DIV14 | DIV17
inactive: all other assays above

CN(C)CCCSc1ccccc1NC(=O)/C=C/c1ccccc1
not listed: DIV14 | DIV17 | Dd2
inactive: all other assays above

CCCc1ccc(C(=O)O)cc1
inactive: all assays above

CC(C)OC(=O)Nc1ccc2nc(-c3cscn3)[nH]c2c1
not listed: DIV17
inactive: all other assays above

CC(C)c1nc(N(C)S(C)(=O)=O)nc(-c2ccc(F)cc2)c1/C=C/C(O)CC(O)CC(=O)O (stereo unspecified)
inactive: all assays above

CN(C)CCOc1ccc(/C(=C(/CCCl)c2ccccc2)c2ccccc2)cc1
not listed: DIV14 | DIV17
inactive: all other assays above

O=C(OCc1ccccc1)c1ccc(O)cc1
not listed: DIV14
inactive: all other assays above

FC(F)OC(Cl)C(F)(F)F (stereo unspecified)
not listed: DIV17
inactive: all other assays above

C=C(C)C1CC=C(C)CC1 (stereo unspecified)
inactive: all assays above

CO/N=C(/C(=O)N[C@@H]1C(=O)N2C(C(=O)O)=C(COC(N)=O)CS[C@H]12)c1ccco1
not listed: DIV17
inactive: all other assays above

O=C(O)c1cc(N=Nc2ccc(O)c(C(=O)O)c2)ccc1O
not listed: DIV14
inactive: all other assays above

O=C1c2ccccc2C(=O)C1c1ccc(F)cc1
inactive: all assays above

CCCCCc1ccc(C)cc1O
not listed: DIV14 | DIV17
inactive: all other assays above

C=CC(=O)O
not listed: DIV14
inactive: all other assays above

C[C@H]1O[C@@H](O[C@H]2[C@@H](O)C[C@H](O[C@H]3[C@@H](O)C[C@H](O[C@H]4CC[C@@]5(C)[C@H](CC[C@@H]6[C@@H]5C[C@@H](O)[C@]5(C)[C@@H](C7=CC(=O)OC7)CC[C@]65O)C4)O[C@@H]3C)O[C@@H]2C)C[C@H](O)[C@@H]1O
not listed: DIV14
inactive: all other assays above

CCN(CC)CCOC(=O)c1cccnc1
inactive: all assays above

Cc1cc2nc3c(=O)[nH]c(=O)nc-3n(C[C@H](O)[C@H](O)[C@H](O)COP(=O)(O)OP(=O)(O)OC[C@H]3O[C@@H](n4cnc5c(N)ncnc54)[C@H](O)[C@@H]3O)c2cc1C
not listed: DIV30
inactive: all other assays above

O=C(O)CCC/C=C\C[C@@H]1[C@@H](/C=C/[C@@H](O)COc2cccc(Cl)c2)[C@H](O)C[C@@H]1O
not listed: DIV17
inactive: all other assays above

CC(C)CCCCCCc1ccc(O)cc1
inactive: all assays above

Cc1ccc(C(C)(C)c2ccc(C)cc2)cc1
not listed: DIV14
inactive: all other assays above

CN(C)c1ccc(C(=C2C=CC(=[N+](C)C)C=C2)c2c(O)c(S(=O)(=O)[O-])cc3cc(S(=O)(=O)O)ccc23)cc1
not listed: DIV14 | DIV17
inactive: all other assays above

CC(C)=CCC/C(C)=C/C=C/C(C)=C/C=C/C(C)=C/C=C/C=C(C)/C=C/C=C(C)/C=C/C=C(\C)CCC=C(C)C
not listed: DIV14
inactive: all other assays above

O=C(OCc1ccccc1)c1cccnc1
not listed: DIV14
inactive: all other assays above

O=[N+]([O-])c1c(Cl)cccc1-c1c[nH]cc1Cl
not listed: DIV14
inactive: all other assays above

CC(C)NCC(O)COc1ccccc1-n1cccc1 (stereo unspecified)
not listed: DIV14 | Dd2
inactive: all other assays above

OCC(O)CO
inactive: all assays above

COc1ccc2c(=O)c(C)c(-c3ccccc3)oc2c1CN(C)C
inactive: CP305 | CP315 | CP325 | DIV30

O=P(O)(O)OP(=O)(O)O
not listed: DIV14 | DIV17 | DIV30
inactive: all other assays above

CCOC(=O)C1=C(COCCN)NC(C)=C(C(=O)OC)C1c1ccccc1Cl (stereo unspecified)
active: DIV14 12 µM
not listed: CP335 | DIV17 | Dd2
inactive: all other assays above

Oc1ccc(Cl)c2c1CCC2
not listed: CP335 | DIV17
inactive: all other assays above

Nc1ccc(N=Nc2ccccc2)c(N)n1
not listed: CP335
inactive: all other assays above

Cc1ccc(S(=O)(=O)O)cc1C
not listed: CP335
inactive: all other assays above
